We go through 63 compounds from the antibiotic and cytotoxicity screens of Wong et al. (2023).

SMILES strings stand for the structures. Hit rate of the full screen: of about 39,000 compounds, about 3,300 (8.5%) were called active. The list comes from a sample in which actives are over-represented; it also holds similar structures and randomly drawn compounds.

The assay has as its system HepG2. The experiment in a line: cytotoxicity call (relative viability < 0.9). Particulars: 10 µM.
Turning to `C[C@@H]1CCCCO[C@H](CN(C)C(=O)Nc2cccc3ccccc23)[C@H](C)CN([C@@H](C)CO)C(=O)c2cc(NC(=O)NC3CCCCC3)ccc2O1`, the cytotoxicity call is “active”. For the compound `Cc1ccc(S(=O)(=O)N(C)C[C@H]2Oc3ccc(NC(=O)Nc4ccc(C(F)(F)F)cc4)cc3CC(=O)N([C@H](C)CO)C[C@@H]2C)cc1`, the cytotoxicity call is “inactive”. On to `COc1cc(NC(=O)CCN2CCC(OC(=O)Nc3ccccc3-c3ccccc3)CC2)c(Cl)cc1CNC[C@H](O)c1ccc(O)c2nc(O)ccc12`, for which the cytotoxicity call was “active”. For `COc1ccc(S(=O)(=O)N(C)C[C@H]2OCCCC[C@@H](C)Oc3ccc(NC(=O)CCCCCC(=O)Nc4ccccc4N)cc3C(=O)N([C@H](C)CO)C[C@H]2C)cc1`, the cytotoxicity call was “inactive”. In the case of `C[C@@H]1CN([C@@H](C)CO)C(=O)c2cc(C#CC3CCCC3)cnc2O[C@H]1CN(C)S(=O)(=O)c1cccc(F)c1`, the cytotoxicity call was “active”. Turning to `C[C@H]1CN([C@@H](C)CO)C(=O)c2cccc(NC(=O)C3CC3)c2O[C@@H]1CN(C)C(=O)Nc1ccc2c(c1)OCO2`, the cytotoxicity call was “inactive”. Turning to `C[C@H](CO)N1C[C@H](C)[C@@H](CN(C)S(=O)(=O)c2ccccc2)Oc2ncc(Br)cc2C1=O`, the cytotoxicity call was “inactive”.

`C[C@H]1CN([C@@H](C)CO)C(=O)c2cc(NC(=O)Nc3ccc4c(c3)OCO4)ccc2O[C@H]1CN(C)Cc1ccc(C(F)(F)F)cc1`: the cytotoxicity call is “inactive”. Turning to `CC(C)NC(=O)N(C)C[C@@H]1OCCCC[C@@H](C)Oc2ccc(NC(=O)Nc3ccccc3)cc2C(=O)N([C@@H](C)CO)C[C@@H]1C`, the cytotoxicity call is “inactive”.

As for `CCC[C@H](NC(=O)[C@@H]1[C@H]2CCC[C@H]2CN1C(=O)[C@@H](NC(=O)[C@@H](NC(=O)c1cnccn1)C1CCCCC1)C(C)(C)C)C(=O)C(=O)NC1CC1`, the cytotoxicity call was “active”. For the compound `COc1ccccc1C(=O)Nc1ccc2c(c1)C(=O)N(C)[C@@H]1CC[C@H](CC(=O)NCCc3ccncc3)O[C@@H]1CO2`, the cytotoxicity call was “inactive”. On to `C[C@@H]1CN([C@H](C)CO)C(=O)c2cc(NS(=O)(=O)c3ccc(Cl)cc3)ccc2O[C@@H](C)CCCCO[C@H]1CN(C)C(=O)Nc1ccc(C(F)(F)F)cc1`, for which the cytotoxicity call is “active”. For the compound `C[C@H](CO)N1C[C@H](C)[C@H](CN(C)Cc2ccc(C(F)(F)F)cc2)Oc2c(NS(C)(=O)=O)cccc2C1=O`, the cytotoxicity call is “inactive”.

As to `COc1ccc(C#Cc2ccc3c(c2)[C@]2(C(=O)N3)[C@H](c3ccccc3OCCO)N3[C@H](c4ccccc4)[C@H](c4ccccc4)OC(=O)[C@H]3[C@@H]2C(=O)N2CCc3cc(OC)c(OC)cc3C2)cc1`, the cytotoxicity call was “inactive”. In the case of `C[C@H](CO)N1C[C@H](C)[C@H](CN(C)Cc2ccc(Oc3ccccc3)cc2)Oc2ccc(NS(=O)(=O)c3ccc(Cl)cc3)cc2C1=O` it was “inactive”; in that of `C[C@@H]1CN([C@H](C)CO)C(=O)c2cc(NC(=O)C3CCCCC3)ccc2O[C@@H](C)CCCCO[C@H]1CN(C)S(=O)(=O)c1ccc(Cl)cc1`, “inactive”; in that of `C[C@@H]1CN([C@H](C)CO)C(=O)c2cc(NC(=O)Nc3cccc4ccccc34)ccc2O[C@H]1CN(C)Cc1ccc(C(=O)Nc2ccccc2N)cc1`, “inactive”. On to `C[C@@H]1CN([C@H](C)CO)C(=O)c2cccc(NC(=O)Nc3ccc(C(F)(F)F)cc3)c2O[C@@H]1CN(C)C(=O)NC1CCCCC1`, for which the cytotoxicity call was “active”.

On to `COC(=O)[C@@H]1C(=O)NC[C@H]1c1ccccc1`, for which the cytotoxicity call is “inactive”. Take `C[C@](N)(Cc1ccc(O)c(O)c1)C(=O)O`: the cytotoxicity call is “active”. Turning to `COc1ccc(NC(=O)Nc2cccc3c2O[C@H](CN(C)C(=O)Nc2cccc4ccccc24)[C@@H](C)CN([C@@H](C)CO)C3=O)cc1`, the cytotoxicity call was “inactive”. Take `Nc1ccccc1CO`: the cytotoxicity call is “active”. In the case of `COCCOC(=O)N1C(=O)[C@@]2(c3ccccc31)[C@H](C(=O)N1CCCCCCC1)[C@H]1C(=O)O[C@H](c3ccccc3)[C@H](c3ccccc3)N1[C@@H]2c1ccccc1OCCO` it was “inactive”. Take `C[C@@H]1CCCCO[C@H](CN(C)Cc2ccc3c(c2)OCO3)[C@@H](C)CN([C@H](C)CO)C(=O)c2cc(NC(=O)C3CCCCC3)ccc2O1`: the cytotoxicity call is “active”. In the case of `COC(=O)COc1nsnc1N1CCOCC1`, the cytotoxicity call is “inactive”. Turning to `Cc1noc(C)c1S(=O)(=O)Nc1ccc2c(c1)C(=O)N([C@H](C)CO)C[C@H](C)[C@H](CN(C)C(=O)Nc1ccccc1)OCCCC[C@H](C)O2`, the cytotoxicity call was “inactive”.

Regarding `COc1ccc(C#Cc2cnc3c(c2)C(=O)N([C@H](C)CO)C[C@@H](C)[C@@H](CN(C)C(=O)CN(C)C)O3)cc1`, the cytotoxicity call is “inactive”. `CCOC(=O)Cn1cnc2ccccc2c1=O`: the cytotoxicity call is “inactive”. Regarding `Cc1ccc2nccc(C(=O)N3CCC[C@@H](Cn4cc(C(C)(C)N)nn4)C3)c2c1`, the cytotoxicity call was “inactive”.

As to `C[C@@H]1CCCCO[C@@H](CN(C)S(=O)(=O)c2ccc(F)cc2)[C@@H](C)CN([C@@H](C)CO)C(=O)c2cc(NC(=O)Nc3ccc(F)cc3)ccc2O1`, the cytotoxicity call is “active”. As for `Cc1ccc(S(=O)(=O)N(C)C[C@H]2OCCCC[C@@H](C)Oc3ccc(NC(=O)Nc4ccc(F)cc4)cc3C(=O)N([C@@H](C)CO)C[C@H]2C)cc1`, the cytotoxicity call was “active”. In the case of `COc1cc(/C=C/C(=O)NCCCNC(=O)/C=C/c2cc(OC)c(OC)c(OC)c2)cc(OC)c1OC` it was “inactive”. In the case of `O=c1c(O)c(-c2ccc(O)c(O)c2)oc2c(OC3OC(CO)C(O)C(O)C3O)c(O)cc(O)c12` (stereo unspecified) it was “inactive”. Turning to `C[C@H]1CN([C@@H](C)CO)C(=O)Cc2cc(NS(=O)(=O)c3ccc(Cl)cc3)ccc2O[C@H]1CN(C)Cc1ccc(C(F)(F)F)cc1`, the cytotoxicity call is “active”. With `Cl.NCCCC(N)C(=O)O` (stereo unspecified), the cytotoxicity call was “active”.

Turning to `C[C@@H]1CN([C@@H](C)CO)C(=O)c2cc(NS(C)(=O)=O)ccc2O[C@H]1CN(C)C(=O)Nc1ccc2c(c1)OCO2`, the cytotoxicity call is “inactive”.

For `CN(C)CC(=O)N[C@@H]1CC[C@H](CCNC(=O)C2CCC2)O[C@H]1CO`, the cytotoxicity call is “inactive”.

Consider `Cc1cc(C(=O)Nc2cccc3c2O[C@@H](CN(C)S(=O)(=O)c2ccc(F)cc2)[C@@H](C)CN([C@H](C)CO)C3=O)n(C)n1`, for which the cytotoxicity call was “inactive”. `O=C(CCCl)NCCc1ccccc1`: the cytotoxicity call is “inactive”. For the compound `Cc1noc(C)c1NC(=O)Nc1ccc2c(c1)C(=O)N([C@@H](C)CO)C[C@H](C)[C@@H](CN(C)C(=O)Nc1ccccc1)OCCCC[C@H](C)O2`, the cytotoxicity call was “inactive”. Regarding `O=C(C[C@@H]1C[C@H]2c3cc(NS(=O)(=O)c4ccc(F)cc4)ccc3O[C@H]2[C@H](CO)O1)NCc1ccccc1F`, the cytotoxicity call was “inactive”. Regarding `C[C@H]1CCCCO[C@@H](CN(C)Cc2ccncc2)[C@@H](C)CN([C@@H](C)CO)C(=O)c2cc(NC(=O)Nc3ccccc3)ccc2O1`, the cytotoxicity call is “inactive”. Then `CCCN(C)C[C@H]1OCCCC[C@@H](C)Oc2ccc(NC(=O)c3ccccc3)cc2C(=O)N([C@H](C)CO)C[C@H]1C`, with “inactive”.

For `CN1CCN(C(=O)C[C@H]2CC[C@@H]3[C@H](COC[C@@H](O)CN3C(=O)C3CC3)O2)CC1`, the cytotoxicity call is “inactive”. In the case of `NC1CCN(C(=O)c2c[nH]c3ccccc23)CC1` it was “inactive”. In the case of `COc1ccc(S(=O)(=O)Nc2ccc3c(c2)C(=O)N([C@H](C)CO)C[C@@H](C)[C@@H](CN(C)S(=O)(=O)c2cn(C)cn2)O3)cc1` it was “inactive”. As for `NCc1ccc(C(N)=O)cc1`, the cytotoxicity call is “inactive”. In the case of `CO[C@H]1O[C@H](CO)[C@@H](OC(=O)c2ccc(Br)cc2)[C@@H]2OC(=O)[C@@H](Cc3ccccc3)C/C=C/C[C@H](Cc3ccccc3)C(=O)O[C@@H]12` it was “inactive”. Then `COCCOC(=O)N1C(=O)[C@@]2(c3ccccc31)[C@H](c1ccc(O)cc1)N1[C@H](c3ccccc3)[C@H](c3ccccc3)OC(=O)[C@H]1[C@@H]2C(=O)N1CCc2cc(OC)c(OC)cc2C1`, with “inactive”. In the case of `Cc1ccc(S(=O)(=O)Nc2ccc3c(c2)C(=O)N([C@@H](C)CO)C[C@@H](C)[C@H](CN(C)C(=O)C2CCCCC2)OCCCC[C@@H](C)O3)cc1` it was “inactive”. Consider `C[C@@H]1CCCCO[C@@H](CN(C)C(=O)C2CCCCC2)[C@@H](C)CN([C@H](C)CO)C(=O)c2cc(NC(=O)c3ccncc3)ccc2O1`, for which the cytotoxicity call is “inactive”. On to `C[C@@H]1CCCCO[C@H](CN(C)Cc2ccc(Cl)c(Cl)c2)[C@@H](C)CN([C@@H](C)CO)C(=O)c2cc(NC(=O)Nc3ccccc3)ccc2O1`, for which the cytotoxicity call was “inactive”. Take `C[C@H]1O[C@@H](OC(=O)[C@]23CCC(C)(C)C[C@H]2C2=CC[C@H]4[C@@]5(C)CC[C@H](O[C@@H]6O[C@H](C(=O)O)[C@@H](O)[C@H](O[C@@H]7OC[C@@H](O)[C@H](O)[C@H]7O)[C@H]6O[C@@H]6O[C@H](CO)[C@H](O)[C@H](O)[C@H]6O)[C@@](C)(C=O)[C@@H]5CC[C@@]4(C)[C@]2(C)C[C@H]3O)[C@H](O[C@H]2O[C@@H](CO)[C@@H](O)[C@@H](O)[C@@H]2O)[C@@H](O)[C@H]1O[C@@H]1O[C@H](C)[C@@H](O[C@H]2OC[C@@H](O)[C@@H](O)[C@@H]2O)[C@H](O)[C@@H]1O`: the cytotoxicity call is “inactive”. Take `CCOc1nc(N2CCOCC2)nc(N2CCOCC2)n1`: the cytotoxicity call was “inactive”. Then `Cc1noc(C)c1S(=O)(=O)Nc1ccc2c(c1)C(=O)N([C@@H](C)CO)C[C@H](C)[C@H](CN(C)C(=O)Nc1ccc(C(F)(F)F)cc1)OCCCC[C@H](C)O2`, with “inactive”; and `CO[C@@H]1CN(C)C(=O)c2cc(NS(=O)(=O)CC(F)(F)F)ccc2OC[C@H](C)N(C(=O)c2ccc3c(c2)OCO3)C[C@@H]1C`, with “inactive”; and `CC[N+](C)(CC)Cc1ccccc1`, with “inactive”. With `C[C@@H]1CCCCO[C@@H](CN(C)S(=O)(=O)c2ccc(F)cc2)[C@@H](C)CN([C@H](C)CO)C(=O)c2cc(NC(=O)Nc3ccc4c(c3)OCO4)ccc2O1`, the cytotoxicity call is “inactive”. With `C[C@@H]1CCCCO[C@@H](CN(C)C(=O)Nc2cccc3ccccc23)[C@H](C)CN([C@@H](C)CO)C(=O)c2cc(NS(=O)(=O)c3ccc(F)cc3)ccc2O1`, the cytotoxicity call is “inactive”. Turning to `COc1ccc(cc1)CN1C[C@]2(CCN(CC2)Cc2ccccc2OC)c2c([nH]c3cc(ccc23)OC)[C@@H]1CO`, the cytotoxicity call is “inactive”.

As for `Cc1ccc(S(=O)(=O)N(C)C[C@H]2OCCCC[C@H](C)Oc3ccc(NC(=O)Cc4ccccc4)cc3C(=O)N([C@@H](C)CO)C[C@@H]2C)cc1`, the cytotoxicity call is “active”. `CCN(CC)CCCC(C)Nc1c2ccc(Cl)cc2nc2ccc(OC)cc12.Cl.Cl` (stereo unspecified): the cytotoxicity call is “active”.

On to `C[C@@H]1CN([C@@H](C)CO)C(=O)c2cc(Br)cnc2O[C@@H]1CN(C)S(=O)(=O)c1ccc(F)cc1`, for which the cytotoxicity call was “inactive”.
